Assay outcomes as filed in PubChem.
Hits are enriched below; roughly 28% of the tested compounds scored in any of these assays.
CYP2C19 inh: inhibitors of human CYP2C19. P33261. CYP2C19 Supersomes, luciferin-H EGE luminescence, 30 min. inhibition, % at 5 µM. 96,000 tested, 21% active. AID 778;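 active = CYP2C19 inhibition above a set limit at 5 µM in the primary screen, cut at about 50% in these data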
CYP2C9 act: CYP2C9 (human) activation; recombinant CYP2C9, luciferin-H conversion, luminescence; hits give high values; factor 1 = untreated enzyme, 0 = blocked; activation factor at 5 µM; 96,000 tested, 1.4% active; AID 1024; P11712;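 active = activation factor of 2 or more for CYP2C9 at a 5 µM dose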
D1 allo mod: D1 dopamine receptor (human) allosteric modulation; AID 641; HEK293 D1, CRE-luciferase, dopamine EC30 potentiation; actives deviate in either direction; B-score at 10 µM; 58,000 tested, 5.9% active; P21728;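 active = luminescence count or its row- and column-corrected plate score outside the 99.7% band of the plate's sample wells, on either side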
Target sequence (P21728 whole entry, looked up): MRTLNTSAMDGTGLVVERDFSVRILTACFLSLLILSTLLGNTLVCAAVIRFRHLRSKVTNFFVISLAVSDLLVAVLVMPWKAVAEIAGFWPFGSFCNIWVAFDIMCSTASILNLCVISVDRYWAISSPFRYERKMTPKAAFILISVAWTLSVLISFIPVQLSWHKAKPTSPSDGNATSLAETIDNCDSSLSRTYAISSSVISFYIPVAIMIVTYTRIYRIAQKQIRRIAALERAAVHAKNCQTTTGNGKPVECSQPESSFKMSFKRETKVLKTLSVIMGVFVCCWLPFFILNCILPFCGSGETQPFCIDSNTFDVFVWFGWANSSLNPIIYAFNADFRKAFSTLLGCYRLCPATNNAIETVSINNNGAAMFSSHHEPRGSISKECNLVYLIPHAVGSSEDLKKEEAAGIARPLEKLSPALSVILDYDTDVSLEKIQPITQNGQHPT
DAT uptake mod: modulates human dopamine transporter uptake under cocaine. 110,000 tested, 1.3% active. B-score at 10 µM. LLC-PK1 hDAT cells, [14C]-dopamine uptake with cocaine IC80; actives deviate in either direction. AID 449768. Q01959;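 active = Z score or B-score, a plate-position-corrected score, falls beyond the plate's 99.7% confidence bounds, in either direction; inactive = both scores lie inside the 99.7% bounds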
CYP2C9 inh: inhibitors of human CYP2C9; P11712; 96,000 tested, 20% active; inhibition, % at 5 µM; CYP2C9 Supersomes, luciferin-H conversion, luminescence;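 active = blocking of liver enzyme CYP2C9 beyond about 50% at 5 µM, limit read from the data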
CYP2C19 act: cytochrome P450 2C19 (human) activation. 96,000 tested, under 10 active. P33261. recombinant CYP2C19, luciferin-H EGE luminescence; hits give high values; 0 = fully inhibited enzyme, 1 = untreated enzyme. activation factor at 5 µM. AID 1025;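 active = activation factor of at least 2 at 5 µM in the primary screen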
Hits are given with their value.

Clc1ccccc1-c1nc2ccccc2c2nncn12 was read as CYP2C19 inh 62.2, CYP2C9 act inactive, DAT uptake mod inactive, CYP2C9 inh inactive and CYP2C19 act inactive.
Cc1ccc2c(c1)CCCN2C(=O)c1cc2ccccc2oc1=O was read as CYP2C19 inh inactive, CYP2C9 act 2.8, DAT uptake mod inactive, CYP2C9 inh inactive and CYP2C19 act inactive.
`O=C(NCc1ccco1)c1ccc2c(c1)N(Cc1ccccc1)C(=O)CS2` gave CYP2C19 inh inactive, CYP2C9 act inactive, DAT uptake mod inactive, CYP2C9 inh 78.2 and CYP2C19 act inactive.
`C=CCn1c(SCc2c(C)noc2C)nc2ccccc2c1=O` gave CYP2C19 inh 95, CYP2C9 act inactive, DAT uptake mod inactive, CYP2C9 inh 97 and CYP2C19 act inactive.
Screening COc1ccc(C2C(C#N)=C(N)Oc3c2oc(CO)cc3=O)c(OC)c1OC (stereo not drawn) returned CYP2C19 inh inactive, CYP2C9 act inactive, D1 allo mod inactive, DAT uptake mod inactive, CYP2C9 inh inactive and CYP2C19 act inactive.
CCC1CCCCN1C(=O)CSc1nnc(-c2ccc(Cl)s2)o1 (stereo not drawn) was read as CYP2C19 inh 95.0, CYP2C9 act inactive, D1 allo mod inactive, DAT uptake mod inactive, CYP2C9 inh inactive and CYP2C19 act inactive.
Cc1noc(C)c1S(=O)(=O)NCC(=O)O was read as CYP2C19 inh inactive, CYP2C9 act inactive, D1 allo mod inactive, DAT uptake mod 2.3, CYP2C9 inh inactive and CYP2C19 act inactive.
Screening CCOc1cc(NC(=O)c2ccco2)c(OCC)cc1NC(=O)c1cc(OC)c(OC)c(OC)c1 returned CYP2C19 inh inactive, CYP2C9 act inactive, D1 allo mod -5, DAT uptake mod inactive, CYP2C9 inh 57 and CYP2C19 act inactive.
`CCOc1ccc(N=c2scc(-c3ccccc3)n2CCO)cc1` gave CYP2C19 inh 68.2, CYP2C9 act inactive, DAT uptake mod inactive, CYP2C9 inh inactive and CYP2C19 act inactive.
Screening Cc1ccc(C)c(C(=O)Cn2ncc(Cl)c(Cl)c2=O)c1 returned CYP2C19 inh inactive, CYP2C9 act 2.1, CYP2C9 inh inactive and CYP2C19 act inactive.
CC1CN(C(=O)/C=C/c2cccc([N+](=O)[O-])c2)CC(C)O1 (stereo not drawn) was read as DAT uptake mod inactive.
Screening CCOC(=O)c1ccc(OCc2c(C)noc2C)cc1 returned CYP2C19 inh 74.9, CYP2C9 act inactive, DAT uptake mod inactive, CYP2C9 inh 78.6 and CYP2C19 act inactive.
Screening Cn1cnc([N+](=O)[O-])c1Sc1ncccc1N returned CYP2C19 inh inactive, CYP2C9 act inactive, DAT uptake mod inactive, CYP2C9 inh inactive and CYP2C19 act inactive.
Screening CCN1C(=O)N(S(=O)(=O)c2ccc(C)cc2)[C@@H](c2ccccc2)C(C(=O)OC)=C1C returned DAT uptake mod inactive.
For N#Cc1cnn2cc(-c3ncc(C(F)(F)F)cc3Cl)cnc12 the results were CYP2C19 inh inactive, CYP2C9 act inactive, DAT uptake mod inactive, CYP2C9 inh inactive and CYP2C19 act inactive.
`NC(=O)NC1CCCc2c1[nH]c1ccc(Cl)cc21` (stereo not drawn) gave CYP2C19 inh 52, CYP2C9 act inactive, D1 allo mod inactive, DAT uptake mod inactive, CYP2C9 inh 94 and CYP2C19 act inactive.
For COc1ccc(-c2noc(CSc3nc4ccccc4c(=O)n3-c3ccccc3)n2)cc1 the results were CYP2C19 inh inactive, CYP2C9 act inactive, D1 allo mod inactive, DAT uptake mod inactive, CYP2C9 inh inactive and CYP2C19 act inactive.
For Cc1ccc(S(=O)(=O)Nc2ccc3nc(C)sc3c2)cc1 the results were CYP2C19 inh inactive, CYP2C9 act inactive, DAT uptake mod inactive, CYP2C9 inh 79 and CYP2C19 act inactive.
Screening N#C/C(C(=O)NCc1ccccc1)=C1\SC(CCO)C(=O)N1c1ccccc1 (stereo not drawn) returned DAT uptake mod inactive.
For Cc1ccc2c(CN3CCN(CCO)CC3)cc(=O)oc2c1 the results were CYP2C19 inh inactive, CYP2C9 act inactive, D1 allo mod inactive, DAT uptake mod inactive, CYP2C9 inh inactive and CYP2C19 act inactive.
Screening C=CCn1c(N)cc(=O)nc1SCC(=O)N1CCN(c2ccc(F)cc2)CC1 returned CYP2C19 inh inactive, CYP2C9 act inactive, D1 allo mod inactive, DAT uptake mod inactive, CYP2C9 inh inactive and CYP2C19 act inactive.
For Cc1ccc2cc(CN(CCCO)S(=O)(=O)c3cccc4nsnc34)c(=O)[nH]c2c1C the results were CYP2C19 inh inactive, CYP2C9 act inactive, D1 allo mod inactive, DAT uptake mod inactive, CYP2C9 inh 100 and CYP2C19 act inactive.
Screening Cc1cc(C)cc(N(C(C)C(=O)N2CCCCC2)S(C)(=O)=O)c1 (stereo not drawn) returned CYP2C19 inh inactive, CYP2C9 act inactive, D1 allo mod inactive, DAT uptake mod inactive, CYP2C9 inh inactive and CYP2C19 act inactive.
COc1cc(-c2nnc(COC(=O)c3c4c(nc5ccccc35)CCCC4)o2)cc(OC)c1OC was read as CYP2C19 inh 68, CYP2C9 act inactive, DAT uptake mod inactive, CYP2C9 inh 79 and CYP2C19 act inactive.
For O=C(Cc1cccc2ccccc12)N/N=C/c1ccc(Sc2cccc3cccnc23)o1 the results were CYP2C19 inh 53.1, CYP2C9 act inactive, CYP2C9 inh 82.3 and CYP2C19 act inactive.
For O=C(COC(=O)CNC(=O)c1ccco1)Nc1ccc(Cl)cn1 the results were CYP2C19 inh 53.5, CYP2C9 act inactive, DAT uptake mod inactive, CYP2C9 inh inactive and CYP2C19 act inactive.
`O=C(c1ccc2c(c1)OCO2)N1CCC2(CC1)Oc1ccc(Cl)cc1C(=O)C21CC(c2ccc(Cl)cc2)=NO1` (stereo not drawn) gave DAT uptake mod inactive.
For CS(=O)(=O)N(CCc1ccccc1)CC(=O)NCc1ccncc1 the results were CYP2C19 inh 100, CYP2C9 act inactive, DAT uptake mod inactive, CYP2C9 inh 99 and CYP2C19 act inactive.
Screening C=CCOc1ccc(C(=O)N(Cc2ccc(N(C)C)cc2)C2CCS(=O)(=O)C2)cc1 (stereo not drawn) returned CYP2C19 inh inactive, CYP2C9 act inactive, D1 allo mod inactive, DAT uptake mod inactive, CYP2C9 inh inactive and CYP2C19 act inactive.
For Cc1nc(S(=O)(=O)N2CCOCC2)c(C#N)c(C)c1Cl the results were CYP2C19 inh inactive, CYP2C9 act inactive, D1 allo mod inactive, DAT uptake mod inactive, CYP2C9 inh inactive and CYP2C19 act inactive.
`CCC(=O)N1CCc2cc(S(=O)(=O)NCCN3CCCCC3CC)ccc21` (stereo not drawn) gave CYP2C19 inh inactive, CYP2C9 act inactive, D1 allo mod inactive, DAT uptake mod inactive, CYP2C9 inh inactive and CYP2C19 act inactive.
